High-throughput results deposited in PubChem by several laboratories.
A selection: hits, their analogues and other compounds. The true share with any hit is near 1.2%.
HDAC3 inhib – human HDAC3 inhibition; O15379; recombinant HDAC3, fluorogenic peptide/trypsin coupled, fluorescence; inhibition, % at 8.3 µM; hit rate 0.15% among 320,000; in the data active = inhibition above about 26%, passing the limit was not always enough; inconclusive = no clear call, values can overlap the other calls
HIF act – HIF pathway transcriptional activation. AID 1910. activation, % at 7.5 µM (by protocol). hit rate 0.32% among 300,000. U2OS HRE-luciferase reporter, luminescence; normalized: DMSO 0%, desferrioxamine 100%;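 active = mean activation of at least 10% of the iron chelator positive control signal, with at least half of replicates also reaching 10%; inconclusive = mean and replicate majority disagree about reaching 10%; inactive = mean and most replicates under 10%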
LANA-H2A inh – blocks KSHV LANA binding to histone H2A/H2B | inhibition, % (no concentration beside the values) | Q9QR71 | cell-free LANA-H2A/H2B peptide, fluorescence polarization | AID 2629 | hit rate 0.6% among 320,000; in the data active = inhibition mostly above about 10%, no sharp cut-off; inactive = mostly below about 6.7%
Target sequence (Q9QR71 whole entry, looked up): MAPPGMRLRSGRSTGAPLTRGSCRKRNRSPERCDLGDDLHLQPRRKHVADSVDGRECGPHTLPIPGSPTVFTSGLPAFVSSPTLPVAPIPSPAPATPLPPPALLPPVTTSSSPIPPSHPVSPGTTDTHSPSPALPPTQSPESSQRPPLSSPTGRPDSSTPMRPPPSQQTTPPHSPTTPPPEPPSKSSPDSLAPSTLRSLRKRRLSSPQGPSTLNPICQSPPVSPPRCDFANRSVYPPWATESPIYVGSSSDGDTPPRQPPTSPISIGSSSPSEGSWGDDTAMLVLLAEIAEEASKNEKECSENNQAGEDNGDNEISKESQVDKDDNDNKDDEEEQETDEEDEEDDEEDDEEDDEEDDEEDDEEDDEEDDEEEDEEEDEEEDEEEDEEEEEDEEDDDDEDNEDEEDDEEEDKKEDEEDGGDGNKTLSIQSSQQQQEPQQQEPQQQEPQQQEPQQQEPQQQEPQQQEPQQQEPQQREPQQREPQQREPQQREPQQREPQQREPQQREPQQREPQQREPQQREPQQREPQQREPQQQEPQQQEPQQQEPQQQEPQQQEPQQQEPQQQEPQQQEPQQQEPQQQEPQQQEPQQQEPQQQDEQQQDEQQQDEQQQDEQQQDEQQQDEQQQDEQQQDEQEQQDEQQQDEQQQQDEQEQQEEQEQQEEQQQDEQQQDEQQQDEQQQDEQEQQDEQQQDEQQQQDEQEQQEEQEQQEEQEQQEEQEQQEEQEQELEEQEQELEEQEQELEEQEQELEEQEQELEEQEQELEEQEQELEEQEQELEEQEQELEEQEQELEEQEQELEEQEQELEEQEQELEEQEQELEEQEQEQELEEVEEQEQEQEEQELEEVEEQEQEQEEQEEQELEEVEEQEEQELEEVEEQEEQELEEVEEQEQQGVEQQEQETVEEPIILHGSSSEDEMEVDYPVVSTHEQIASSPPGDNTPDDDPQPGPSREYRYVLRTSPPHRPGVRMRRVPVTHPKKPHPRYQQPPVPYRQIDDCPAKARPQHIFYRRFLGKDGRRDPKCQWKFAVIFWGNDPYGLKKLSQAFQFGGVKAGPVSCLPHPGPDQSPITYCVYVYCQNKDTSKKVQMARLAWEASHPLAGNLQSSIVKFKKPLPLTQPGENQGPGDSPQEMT
CR mimetic SO – yeast age-related superoxide inhibition as caloric restriction mimetic. S. cerevisiae aged cells, superoxide DHE fluorescence; hits give low values. superoxide response (% of plate mean), % at 10 µM. hit rate 0.18% among 330,000. AID 2690;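 active = superoxide response under a set limit, about three screen SD below normal, cut at about 65% in these data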;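 also: yeast aged for seven days with compound at 30 °C before DHE staining; 100% = average MFI of all compound-treated wells on the plate with controls excluded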
Superoxide pick – confirmation of caloric restriction mimetics inhibiting yeast age-related superoxide. shares compounds with CR mimetic SO. S. cerevisiae aging, superoxide DHE fluorescence; hits give low values. superoxide response (% of plate), % at 10 µM. hit rate 1% among 850;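 active = superoxide signal below 65% of the plate average of sample wells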;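 also: cells aged with compound for 7 days at 30 degrees C before staining; 100% equals mean DHE fluorescence of all compound wells on the plate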
DHE counter – counter-screen for compounds affecting DHE oxidation and fluorescence in yeast; shares compounds with CR mimetic SO; S. cerevisiae BY4741, flow cytometry; hits give low values; 850 tested, under 10 active; fluorescence response, % at 10 µM;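 active = fluorescence response below 15%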;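 also: percent of the mean fluorescence averaged over all compound wells on the plate; lower means stronger quenching of DHE signal or ROS scavenging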
* marks the source's active call; other numbers are inactive results; ? = inconclusive; / = no result given.

SMILES | HDAC3 inhib | HIF act | LANA-H2A inh | CR mimetic SO | Superoxide pick | DHE counter
CCCOc1ccc(C(C)=O)cc1Cc1c(O)[nH]c(=S)[nH]c1=O | -6.2 | -10.6 | 15.5* | 99.2 | / | /
COC(=O)C1=C(c2ccc(F)cc2F)C[C@@H]2CC[C@H]1N2C(=O)N1CCCCC1 | 3.9 | / | 3.4 | 97.8 | / | /
Cc1cccc(N2C(=O)NC(=O)/C(=C\c3cc(C)n(-c4sc5c(c4C#N)CCCC5)c3C)C2=O)c1C | / | -0.1 | 2.3 | 46.0* | / | /
CC(=O)c1ccc2c(c1)OCO2 | -1.7 | 0.2 | 1.7 | 103.8 | / | /
O=C1Nc2ccccc2/C1=C/c1cnc[nH]1 | 1.6 | -0.5 | 5.5 | 97.5 | / | /
C[C@]12CC[C@@H](O)C[C@@H]1CC[C@@H]1[C@@H]2CC[C@]2(C)C(=O)CC[C@@H]12 | 0.6 | -0.2 | -16.4 | 75.5 | / | /
CCOC(=O)Cc1csc(NC(=O)c2c(O)c3ccccc3n(CCC(C)C)c2=O)n1 | 2.0 | -0.4 | 15.4* | 97.1 | / | /
O=c1[nH]c(O)c(C=Nc2ccc(F)c(Cl)c2)c(=O)[nH]1 | -4.1 | -7.3 | -1.9 | 60.1* | 104.3 | 92.8
C/C=C/c1ccc2c(c1)OCO2 | 6.4 | / | 11.2* | 108.0 | / | /
COC12CCC3(CC1C(C)(O)C(C)(C)C)[C@H]1Cc4ccc(O)c5c4[C@@]3(CCN1CC1CC1)C2O5 (stereo partly drawn) | / | / | / | 96.3 | / | /
COc1ccc(-n2c(O)c(/C=C3\C=Nc4ccc(Br)cc43)c(=O)[nH]c2=O)cc1 | 1.1 | 2.3 | 13.0* | 107.2 | / | /
OCC[n+]1c2ccccc2nc2ccc(N3CCOCC3)cc21 | -7.9 | -1.5 | -2.0 | 42.5* | 65.7 | 91.2
C[C@]12CCC3C(CC[C@H]4CC(=O)CC[C@]34C)C1CCC2=O (stereo partly drawn) | -4.0 | / | 1.6 | 71.4 | / | /
CNC(=O)O/N=C/c1nn(C(=O)C(C)(C)C)cc1Br | 0.2 | -0.5 | 0.6 | 104.0 | / | /
CCc1c(C)nc(N)nc1N1N=C1SC(C(C)=O)C(C)=O | 9.4 | 0.1 | -1.2 | 92.1 | / | /
COC(=O)C1=C(c2cc3ccccc3s2)C[C@@H]2CC[C@H]1N2C(=O)NCc1ccc(C(F)(F)F)cc1 | 12.3 | 0.0 | -3.4 | 96.5 | / | /
C[C@]12CCC(=O)C[C@H]1CC[C@@H]1[C@@H]2CC[C@]2(C)C(=O)CC[C@@H]12 | / | / | / | 60.0* | 82.7 | 93.4
FC(F)(F)c1ccc2c(c1)NP(=S)(N1CCOCC1)c1nccn1-2 (stereo not drawn) | 1.4 | 69.3* | 1.8 | 80.6 | / | /
Cn1c(O)c(/C=C/C=Nc2ccccc2)c(=O)n(C)c1=S | -2.8 | 0.0 | -5.0 | 108.2 | / | /
Fc1cccc(F)c1CN1CCN(c2ccc(Cl)cc2)CC1 | -1.3 | -9.7 | -0.7 | 38.4* | 98.8 | 90.8
COC(=O)C1=C(c2ccc(F)cc2OCc2ccccc2)C[C@@H]2CC[C@H]1N2C(=O)NCc1cc(C)oc1C(F)(F)F | 2.1 | / | 5.6 | 96.6 | / | /
COC(=O)[C@]12OC[C@]34C([C@@H](O)[C@@H]1O)[C@]1(C)CC(=O)C(O)=C(C)[C@@H]1C[C@H]3OC(=O)[C@H](O)[C@@H]24 (stereo partly drawn) | -6.9 | 20.8* | 1.1 | / | / | /
C[C@]12CCC3C(CC[C@H]4C[C@H](O)CC[C@]34C)C1CCC2=O (stereo partly drawn) | -9.1 | / | -2.4 | 56.8* | 73.6 | 100.6
CC(=O)O[C@H]1CCC2C3CC[C@H]4[C@@H](O)[C@H](O)CC[C@]4(C)C3CC[C@@]21C (stereo partly drawn) | / | / | / | / | 103.6 | 91.5
Cc1cc(Cl)nc(N)n1 | 1.0 | -0.5 | -3.5 | 51.1* | 99.0 | 87.7
SMILES | HDAC3 inhib | HIF act | LANA-H2A inh | CR mimetic SO | Superoxide pick | DHE counter
CC(=O)O[C@@H]1CC[C@]2(C)C3CC[C@@]4(C)C(C[C@@H](O)[C@@H]4O)C3[C@@H](OC(C)=O)C[C@H]2C1 (stereo partly drawn) | -0.9 | / | 0.9 | 104.0 | 109.8 | 112.3
C[C@]12CCC3C(CC[C@H]4C[C@H](N)CC[C@]34C)C1CC[C@H]2O (stereo partly drawn) | -2.8 | -10.0 | 0.9 | 113.5 | 103.2 | 95.6
C[C@]12CCC3C(CC[C@H]4C[C@H](O)CC[C@]34C)C1C[C@@H](CCCCl)[C@@H]2O (stereo partly drawn) | 5.6 | / | -0.5 | 58.1* | 68.5 | 98.1
CC1(C)CC(=O)C2=C(C1)NC(=O)C21C(C(=O)OC(C)(C)C)=C(N)Oc2ccc(Br)cc21 (stereo not drawn) | -8.7 | -0.1 | -3.2 | 81.7 | / | /
C[C@]12CCC3C(CC[C@H]4C[C@@H](O)CC[C@]34C)C1C[C@H](Br)[C@@H]2O (stereo partly drawn) | 2.0 | / | 1.3 | 72.6 | 108.1 | 112.0
C=CCN1C(=O)NC(=O)/C(=C/c2ccc(N(C)C)c(Br)c2)C1=O | 3.9 | -0.1 | 3.6 | 91.7 | / | /
C=C1C(O)[C@@H]2O[C@]3(CC[C@H](/C=C/C(C)[C@@H]4CC(C)=CC5(O[C@H](C[C@@](C)(O)C(=O)O)CCC5O)O4)O3)CC[C@H]2O[C@@H]1C(O)CC(C)[C@H]1OC2(CCCCO2)CCC1C (stereo partly drawn) | 0.3 | / | -4.4 | 46.8* | 47.7* | 101.9
O=c1[nH]c(=S)n(Cc2ccc(F)cc2)c(O)c1/C=N/N1CCCCCC1 | 0.8 | -0.7 | -9.4 | 71.7 | / | /
COc1ccc2c(c1)/C(=C/c1cnc[nH]1)C(=O)N2 | 2.0 | 9.9* | -5.8 | 113.2 | / | /
O=C1NC(=O)N(CCC2=CCCCC2)C(=O)/C1=C/c1cccs1 | 3.9 | 0.2 | 2.8 | 100.0 | / | /
COc1ccc(-n2c(O)c(/C=C3\C=Nc4ccc(Br)cc43)c(=O)[nH]c2=O)c(OC)c1 | -1.4 | -0.6 | 1.8 | 94.3 | / | /
CC[N+](C)(CC)CCCCOc1ccc2c(c1)C(=O)c1cc(OCCCC[N+](C)(CC)CC)ccc1-2 | ? | 0.0 | -2.3 | 108.6 | / | /
O=C(NCCCn1ccnc1)C(Cl)(Cl)Cl | 1.0 | -0.8 | 2.8 | 96.5 | / | /
CC(=O)O[C@H]1CCC2C3CCC4=CC(=O)CCC4=C3C=C[C@@]21C (stereo partly drawn) | 1.0 | -19.7 | 4.5 | 89.2 | / | /
C[C@]1(O)CCC2C3CC[C@@H]4CC(=O)CC[C@]4(C)C3CC[C@@]21C (stereo partly drawn) | 0.5 | / | -5.5 | 61.3* | 88.2 | 94.4
Cc1nn(Cc2ccccc2)c(Cl)c1C(=O)OCC(=O)Nc1cccc2ccccc12 | -0.8 | -0.3 | 0.4 | 118.2 | / | /
Fc1ccc(CN2CCN(c3ccc(Cl)cc3)CC2)cc1 | 3.8 | 0.4 | 4.4 | 81.9 | / | /
